Reference: the supplement of paper PMC7695840

The molecules below were run on Staphylococcus aureus MW2 delta-mecA (mecA-) (assay: normalized GFP fluorescence (growth of mecA- strain) (fraction of control range); higher = more growth of mecA- strain). Conditions: compound concentration: 150 uM; cefoxitin: subinhibitory; fluorescent label: GFP.
How it was run: (§1)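 Pre-induced S. aureus MW2 cells with the gene (DsRed) and without it (GFP) were mixed 1:1 in LB holding a subinhibitory antibiotic dose set daily and grown on 150 μM compound (1.5% DMSO) in 1536-well plates, single replicate, for 20 h at 37 °C. DsRed (540/590) and GFP (485/520) readings were scaled per plate between single-strain control medians. Plates with high untreated ratios and rows with DsRed/GFP >10 were excluded.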

SMILES | normalized GFP fluorescence
CC1(C)NC(=O)N(c2ccc([N+](=O)[O-])c(C(F)(F)F)c2)C1=O | 0.333
CC#C[C@]1(O)CC[C@H]2[C@@H]3CCC4=CC(=O)CCC4=C3[C@@H](c3ccc(N(C)C)cc3)C[C@@]21C | 0.622
O=C(NC(Cc1cc(=O)[nH]c2ccccc12)C(=O)O)c1ccc(Cl)cc1 (stereo not drawn) [Rebamipide] | 0.175
C[C@]12C=CC(=O)C=C1CC[C@@H]1[C@@H]2C(=O)C[C@@]2(C)[C@H]1CC[C@]2(O)C(=O)CO | 0.371
CCCCCCCCCC(=O)N[C@@H](Cc1c[nH]c2ccccc12)C(=O)N[C@H](CC(N)=O)C(=O)N[C@@H](CC(=O)O)C(=O)N[C@@H]1C(=O)NCC(=O)N[C@@H](CCCN)C(=O)N[C@@H](CC(=O)O)C(=O)N[C@H](C)C(=O)N[C@@H](CC(=O)O)C(=O)NCC(=O)N[C@H](CO)C(=O)N[C@@H]([C@H](C)CC(=O)O)C(=O)N[C@@H](CC(=O)c2ccccc2N)C(=O)O[C@@H]1C [Daptomycin] | 0.013
COc1cc(NS(=O)(=O)c2ccc(N)cc2)nc(OC)n1 | 0.338
Nc1ncnc2c1ncn2[C@@H]1O[C@H](COP(=O)(O)O)[C@@H](O)[C@H]1O | 0.4
NC(=O)OCC(COC(N)=O)c1ccccc1 [Felbamate] | 0.382
NNC(=O)c1ccncc1 | 0.19
Cc1onc(-c2ccccc2)c1-c1ccc(S(N)(=O)=O)cc1 [Valdecoxib] | 0.291
CC(C)(C)NC[C@H](O)COc1ccccc1C1CCCC1 | 0.435
CC(=O)O[C@]1(C(C)=O)CC[C@H]2[C@@H]3C=C(Cl)C4=CC(=O)CC[C@]4(C)[C@H]3CC[C@@]21C | 0.23
NS(=O)(=O)c1cc(Cl)c(Cl)c(S(N)(=O)=O)c1 [Dichlorphenamide (Diclofenamide)] | 0.31
CN1CC2c3ccccc3Oc3ccc(Cl)cc3C2C1 (stereo not drawn) [Asenapine] | 0.129
O=c1[nH]cnc2c1ncn2[C@H]1CC[C@@H](CO)O1 [Didanosine (Videx)] | 0.446
CCOC(=O)C1=C[C@]2(CC)CCCN3CCc4c(n1c1ccccc41)[C@@H]32 | 0.593
C[C@@H](c1ncncc1F)[C@](O)(Cn1cncn1)c1ccc(F)cc1F | 0.309
CC#CCn1c(N2CCC[C@@H](N)C2)nc2c1c(=O)n(Cc1nc(C)c3ccccc3n1)c(=O)n2C | 0.315
CN1C2=CC(=O)/C(=N\NC(N)=O)C=C2CC1S(=O)(=O)O (stereo not drawn) [Carbazochrome sodium sulfonate] | 0.171
CCc1cccc2c3c([nH]c12)C(CC)(CC(=O)O)OCC3 (stereo not drawn) | 0.0954
NC[C@H](O)c1ccc(O)c(O)c1 | 0.502
CC(=O)Oc1cc2c(s1)CCN(C(C(=O)C1CC1)c1ccccc1F)C2 (stereo not drawn) [Prasugrel (Effient)] | 0.226
COc1ccc2c(c1)c(CC(=O)O)c(C)n2C(=O)c1ccc(Cl)cc1 | -0.013

What follows are molecules tested on Staphylococcus aureus MW2 (mecA+) (assay: normalized DsRed fluorescence (growth of mecA+ strain) (fraction of control range); higher = more growth of mecA+ strain). Conditions: compound concentration: 150 uM; cefoxitin: subinhibitory; fluorescent label: DsRed.
How it was run: as §1

SMILES | normalized DsRed fluorescence
CC(C)NCC(O)COc1ccc(CC(N)=O)cc1 (stereo not drawn) | 0.749
N#Cc1ccc(C(c2ccc(C#N)cc2)n2cncn2)cc1 | 0.758
CC(=O)OCC(=O)[C@@]12N=C(C)O[C@@H]1C[C@H]1[C@@H]3CCC4=CC(=O)C=C[C@]4(C)[C@H]3[C@@H](O)C[C@@]12C | 0.567
CCCSc1ccc2[nH]c(NC(=O)OC)nc2c1 | 0.742
NS(=O)(=O)c1cc(C2(O)NC(=O)c3ccccc32)ccc1Cl (stereo not drawn) | 0.584
C1CCC(C(CC2CCCCN2)C2CCCCC2)CC1 (stereo not drawn) | 0.0259
CC1(C)O[C@@H]2C[C@H]3[C@@H]4CCC5=CC(=O)C=C[C@]5(C)[C@H]4[C@@H](O)C[C@]3(C)[C@]2(C(=O)CO)O1 | 1.36
COCCOC(=O)C1=C(C)NC(C)=C(C(=O)OC/C=C/c2ccccc2)C1c1cccc([N+](=O)[O-])c1 (stereo not drawn) [Cilnidipine] | 0.777
NS(=O)(=O)c1cc2c(cc1Cl)N=CNS2(=O)=O | 0.683
CCCN(CCC)CCc1cccc2c1CC(=O)N2 | 1.03
CC1=NN(c2ccccc2)C(=O)C1 [Edaravone (MCI-186)] | 0.531
Nc1ccn([C@H]2CC[C@@H](CO)O2)c(=O)n1 | 0.779
Nc1ccc(C(=O)O)cc1 | 0.958
Clc1ccc2c(c1)C(N1CCNCC1)=Nc1ccccc1O2 | 1.74
Cc1nc2n(c(=O)c1CCN1CCC(c3noc4cc(F)ccc34)CC1)CCCC2O (stereo not drawn) | 0.72
O.O.O.O.O=C([O-])CC(O)(CC(=O)[O-])C(=O)[O-].[Li+].[Li+].[Li+] | 1.09
C[C@@H]1O[C@@H](OC[C@H]2O[C@@H](Oc3c(-c4ccc(OCCO)c(OCCO)c4)oc4cc(OCCO)cc(O)c4c3=O)[C@H](O)[C@@H](O)[C@@H]2O)[C@H](O)[C@H](O)[C@H]1O [Troxerutin] | 0.471
CC1(C)NC(=O)N(c2ccc([N+](=O)[O-])c(C(F)(F)F)c2)C1=O | 0.86
CC#C[C@]1(O)CC[C@H]2[C@@H]3CCC4=CC(=O)CCC4=C3[C@@H](c3ccc(N(C)C)cc3)C[C@@]21C | 0.695
O=C(NC(Cc1cc(=O)[nH]c2ccccc12)C(=O)O)c1ccc(Cl)cc1 (stereo not drawn) [Rebamipide] | 0.942

SMILES | normalized DsRed fluorescence
C[C@]12C=CC(=O)C=C1CC[C@@H]1[C@@H]2C(=O)C[C@@]2(C)[C@H]1CC[C@]2(O)C(=O)CO | 0.647
CCCCCCCCCC(=O)N[C@@H](Cc1c[nH]c2ccccc12)C(=O)N[C@H](CC(N)=O)C(=O)N[C@@H](CC(=O)O)C(=O)N[C@@H]1C(=O)NCC(=O)N[C@@H](CCCN)C(=O)N[C@@H](CC(=O)O)C(=O)N[C@H](C)C(=O)N[C@@H](CC(=O)O)C(=O)NCC(=O)N[C@H](CO)C(=O)N[C@@H]([C@H](C)CC(=O)O)C(=O)N[C@@H](CC(=O)c2ccccc2N)C(=O)O[C@@H]1C [Daptomycin] | 0.064
COc1cc(NS(=O)(=O)c2ccc(N)cc2)nc(OC)n1 | 1.32
Nc1ncnc2c1ncn2[C@@H]1O[C@H](COP(=O)(O)O)[C@@H](O)[C@H]1O | 0.484
NC(=O)OCC(COC(N)=O)c1ccccc1 [Felbamate] | 0.864
NNC(=O)c1ccncc1 | 1.03
Cc1onc(-c2ccccc2)c1-c1ccc(S(N)(=O)=O)cc1 [Valdecoxib] | 0.573
CC(C)(C)NC[C@H](O)COc1ccccc1C1CCCC1 | 0.586
CC(=O)O[C@]1(C(C)=O)CC[C@H]2[C@@H]3C=C(Cl)C4=CC(=O)CC[C@]4(C)[C@H]3CC[C@@]21C | 0.594
NS(=O)(=O)c1cc(Cl)c(Cl)c(S(N)(=O)=O)c1 [Dichlorphenamide (Diclofenamide)] | 0.653
CN1CC2c3ccccc3Oc3ccc(Cl)cc3C2C1 (stereo not drawn) [Asenapine] | 1.64
O=c1[nH]cnc2c1ncn2[C@H]1CC[C@@H](CO)O1 [Didanosine (Videx)] | 0.652
CCOC(=O)C1=C[C@]2(CC)CCCN3CCc4c(n1c1ccccc41)[C@@H]32 | 0.554
C[C@@H](c1ncncc1F)[C@](O)(Cn1cncn1)c1ccc(F)cc1F | 0.766
CC#CCn1c(N2CCC[C@@H](N)C2)nc2c1c(=O)n(Cc1nc(C)c3ccccc3n1)c(=O)n2C | 0.667
CN1C2=CC(=O)/C(=N\NC(N)=O)C=C2CC1S(=O)(=O)O (stereo not drawn) [Carbazochrome sodium sulfonate] | 0.676
CCc1cccc2c3c([nH]c12)C(CC)(CC(=O)O)OCC3 (stereo not drawn) | 0.562
NC[C@H](O)c1ccc(O)c(O)c1 | 1.06
CC(=O)Oc1cc2c(s1)CCN(C(C(=O)C1CC1)c1ccccc1F)C2 (stereo not drawn) [Prasugrel (Effient)] | 0.841
COc1ccc2c(c1)c(CC(=O)O)c(C)n2C(=O)c1ccc(Cl)cc1 | 0.261
